# Most compounds without a hit are left out; they make up all but 2.3% or so of the library.
# BCLXL inh = blocks human Bcl-xL binding to Bim BH3 peptide; GST-Bcl-xL / FITC-Bim BH3 peptide fluorescence polarization; 320,000 tested, 0.7% active; inhibition, % at 10.9 µM; Q07817; AID 2129;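 active = inhibition above the mean of all tested compounds plus 3 SD, cutoff set per campaign, cut at about 30% in these data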;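 note: 0% = DMSO wells and 100% = unlabeled Bim-BH3 peptide competitor; inhibitors lower millipolarization by displacing the labeled peptide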
# Target sequence (Q07817 whole entry, looked up): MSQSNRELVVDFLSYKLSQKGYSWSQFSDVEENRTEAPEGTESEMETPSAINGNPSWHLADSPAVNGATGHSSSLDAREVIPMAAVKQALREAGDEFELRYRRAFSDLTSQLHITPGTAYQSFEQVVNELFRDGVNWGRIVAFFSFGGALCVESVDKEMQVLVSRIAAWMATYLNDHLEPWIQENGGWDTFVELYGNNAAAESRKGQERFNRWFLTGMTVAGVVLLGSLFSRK
# Mcl1 Bid PPI = Mcl-1/Bid interaction inhibition; AID 1021; 220,000 tested, 0.97% active; inhibition, % at 21.7 µM; TR-FRET Mcl-1/Bid-Dy647 peptide binding, 1536-well; Q07820;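 active = compounds that cut the binding signal by more than half at the single screening dose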;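 note: His-tagged Mcl-1 with europium anti-His antibody binding Bid BH3 peptide; 0% = Mcl-1 plus peptide wells and 100% = peptide-only wells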
# MCL1-BIM inh = MCL1-BIM-BH3 interaction inhibition (human); Q07820; GST-MCL1 / FITC-Bim-BH3 fluorescence polarization; inhibition, % at 10.9 µM; 320,000 tested, 0.68% active; AID 2057;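 active = inhibition above the mean inhibition of all tested compounds plus 3 SD, set per campaign, cut at about 40% in these data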;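 note: 0% = DMSO wells and 100% = unlabeled Bim-BH3 peptide control; higher means more loss of mP so more displacement of Bim peptide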
# Mcl-1 Bim block = disrupts Bim peptide binding to human Mcl-1. Q07820. 190,000 tested, 0.1% active. inhibition, % at 10 µM. Bead-based flow cytometry, Bim peptide-Mcl-1 binding; in the data active = inhibition above about 40%;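 note: 0% = no compound tracer wells and 100% = peptide blocker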
# Mcl1 Noxa PPI = disrupts binding of human Mcl-1 to Noxa peptide; Q07820; TR-FRET Mcl-1/Noxa peptide binding, 2 h; inhibition, % at 21.7 µM; 220,000 tested, 1.5% active; AID 1022;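 active = compounds that cut the protein-peptide binding signal by more than 50% relative to plate controls in a single-dose test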;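 note: His-tagged Mcl-1 with rhodamine Noxa BH3 peptide and terbium anti-His antibody; 0% = Mcl-1 plus Noxa peptide wells and 100% = peptide-only wells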
# GLD-1 TGE inh = GLD-1-TGE RNA interaction inhibition (C. elegans) | purified GLD-1 + fluorescein TGE RNA, fluorescence polarization | 320,000 tested, 0.44% active | AID 2280 | inhibition, % at 5.96 µM;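 active = percent inhibition above a per-plate cutoff, the plate mean of test compounds plus 3 SD, cut at about 30% in these data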;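 note: 0% = DMSO wells with GLD-1 and probe and 100% = wells lacking GLD-1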
# Target sequence (Q17339 whole entry, looked up): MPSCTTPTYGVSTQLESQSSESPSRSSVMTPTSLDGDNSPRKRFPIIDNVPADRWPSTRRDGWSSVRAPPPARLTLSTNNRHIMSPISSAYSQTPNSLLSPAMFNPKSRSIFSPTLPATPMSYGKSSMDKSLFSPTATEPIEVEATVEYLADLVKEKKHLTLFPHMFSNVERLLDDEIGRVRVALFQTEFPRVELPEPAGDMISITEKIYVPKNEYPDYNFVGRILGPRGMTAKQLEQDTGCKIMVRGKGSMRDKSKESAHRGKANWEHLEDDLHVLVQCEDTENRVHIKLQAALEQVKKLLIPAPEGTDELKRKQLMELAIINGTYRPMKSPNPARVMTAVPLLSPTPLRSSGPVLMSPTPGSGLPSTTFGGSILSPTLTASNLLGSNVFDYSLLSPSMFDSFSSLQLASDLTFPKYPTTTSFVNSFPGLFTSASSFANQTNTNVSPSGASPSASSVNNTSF
# Starred values were filed as active, the others as inactive; . = no result given.
SMILES,BCLXL inh,Mcl1 Bid PPI,MCL1-BIM inh,Mcl-1 Bim block,Mcl1 Noxa PPI,GLD-1 TGE inh
C=CCn1c(=S)[nH]c2scc(-c3cccs3)c2c1=O,.,-63.5,.,1.0,11.2,.
COc1ccc(-c2nnn(CC(=O)N3CCOCC3)n2)cc1,3.6,-12.4,-4.0,-4.0,-1.1,5.7
COc1ccc(/C=C2/SC(=S)N(c3ccc(S(=O)(=O)Nc4nccs4)cc3)C2=O)cc1,4.4,-60.7,4.5,.,101.0*,-0.4
Cc1cc(C)c(O)c(NC(=S)NC(=O)Cc2ccccc2)c1,7.0,.,12.3,.,.,3.7
CN(C)c1ccc(/C=C/c2cccc[n+]2[O-])cc1,30.9*,-40.2,18.7,.,3.0,-2.4
COc1cc(/C=N/NC(=O)c2ccccc2O)ccc1OCC(=O)Nc1ccccc1,-4.7,.,-1.4,.,.,5.1
Cc1ccccc1CC1(CO)CCCN(C(=O)CCN2CCCO2)C1 (centres undefined),2.2,.,0.3,.,.,5.5
CC(=O)c1sc(-c2ccc(Cl)cc2)cc1N,1.9,56.0*,3.2,.,3.1,6.4
Cc1ccc(S(=O)(=O)Nc2csc(C)c2C(=O)O)cc1,5.4,19.3,25.8,.,54.2*,4.8
O=C(CSc1nc2ccsc2c(=O)n1Cc1ccccc1)NCC1CCCO1 (centres undefined),4.5,-17.5,5.4,-5.0,-0.3,-2.9
COC(=O)c1cc2c(cc1NC(=O)CSCCc1ccccn1)OCO2,30.8*,-2.5,26.0,0.0,13.5,-7.6
O=C(Cc1cccs1)N=Nc1c(O)[nH]c2ccccc12,5.6,-52.0,7.7,.,7.8,0.1
CC1(OC(=O)c2cnc3ccccc3n2)C(=O)C=C2C=C(c3ccc(C#N)cc3)OC=C2C1=O (centres undefined),25.1,.,24.3,.,.,47.3*
COc1ccccc1/C=C/C(=O)OCC(=O)Nc1c(C)nn(-c2ccccc2)c1C,0.3,.,-3.1,.,.,-1.2
O=C(CSc1ccccc1)Nc1ccccc1C(=O)O,0.9,55.9*,0.3,2.0,39.1,6.6
COc1ccc(-c2nnc(N)s2)cc1,0.7,-21.1,8.7,-7.0,3.6,3.8
Cc1occc1C(=O)Nc1ccc([N+](=O)[O-])cc1Br,-2.3,.,0.7,.,.,1.0
Cc1ccc(NC(=O)/C(C#N)=C/c2ccc(C)s2)c(C)c1,48.0*,-6.8,40.7*,-2.0,12.4,5.6
COc1ccc(S(=O)(=O)Nc2c(C)nc3nc[nH]n3c2=O)cc1,3.0,66.1*,0.3,-4.0,7.4,4.7
O=C(Nc1cccc(N2CCCC2)c1)c1cccs1,-9.9,-66.7,1.2,0.0,50.9*,5.8
COc1ccc(CCNc2ncnc3cc(OC)c(OC)cc23)cc1OC,.,-21.2,.,0.0,9.9,.
CCN(CC)S(=O)(=O)c1cc(NC(=O)Cn2ncc(Cl)c(Cl)c2=O)ccc1C,1.9,-4.6,9.5,.,77.6*,-5.1
O=c1c2cc(N3CCOCC3)ccc2[nH]c(=S)n1Cc1ccco1,10.4,-99.5,22.5,3.0,57.8*,5.1
CC1CCCC(C)N1CCNC(=O)C1CCN(S(=O)(=O)N2CCCCC2)CC1 (centres undefined),8.6,101.8*,4.2,-2.0,9.6,8.3
COc1cc(C[C@@H](C)[C@@H](C)Cc2ccc(O)c(OC)c2)ccc1O,.,.,.,.,.,10.6
SMILES,BCLXL inh,Mcl1 Bid PPI,MCL1-BIM inh,Mcl-1 Bim block,Mcl1 Noxa PPI,GLD-1 TGE inh
N=C1S/C(=C\c2ccco2)C(=O)N1c1ccc2c(c1)OCO2,10.4,38.8,20.5,4.0,83.8*,-3.0
Cn1cc(CCNC(=O)CC2C(=O)NCCN2CC(c2ccccc2)c2ccccc2)cn1 (centres undefined),16.4,-37.6,16.5,.,-6.4,7.0
CCCCSCCCNC(=O)CS(=O)Cc1nc(-c2cccc(C)c2)oc1C (centres undefined),45.3*,-12.5,3.7,1.0,0.1,4.3
c1ccc2c(c1)Nc1cc3ccccc3cc1S2,0.2,-10.2,11.7,.,8.7,-7.3
CN(C)CCCN(C(=O)c1ccc(C(=O)c2ccccc2)cc1)c1nc2cc3c(cc2s1)OCCO3,2.1,.,8.0,.,.,-3.2
COc1ccc(O)c(-c2cn[nH]c2-c2cccs2)c1,2.8,-15.9,-1.4,-1.0,54.7*,-1.1
Nc1nc2nc(SCC(=O)N3CCCc4ccccc43)[nH]c2c(=O)[nH]1,3.6,-10.3,1.9,0.0,58.6*,1.4
CCC(C)c1ccccc1NC(=O)C(C)NCCN(C)C (centres undefined),-3.3,59.7*,-5.1,.,23.5,0.6
CN1CCc2c(sc3c2C(=O)NC(c2ccco2)N3)C1 (centres undefined),37.6*,-24.3,39.8,-1.0,24.1,9.3
O=C1c2cccc3c(N4CCCCC4)ccc(c23)C(=O)N1CCO,49.4*,-7.0,26.7,0.0,-35.4,-2.9
COC(=O)c1ccccc1NC(=O)NN1CCN(C)CC1,4.3,.,2.0,.,.,2.6
CS(=O)(=O)Nc1ccc(-c2cn3c(n2)SCC3)cc1,-2.4,.,-6.0,.,.,-3.6
CCC1c2ccc(C)n2CCN1C(=O)Nc1ccc(F)cc1 (centres undefined),45.5*,-12.5,42.3*,-5.0,4.4,24.5
Cc1sc(C(=O)Nc2ccc3ccccc3c2)cc1CC(=O)O,-1.7,2.7,1.6,0.0,17.5,5.5
Cc1cc(Nc2ccc([N+](=O)[O-])cc2)c2ccccc2n1,3.6,.,-4.2,.,.,1.6
CCOc1ccc(OCC(=O)Nc2ccc(S(=O)(=O)Nc3cc(C)nc(C)n3)cc2)cc1,2.5,2.1,1.6,-4.0,68.4*,1.0
CCCNC(=O)c1csc2c1CCCCC2,7.8,-16.1,4.7,-6.0,7.7,4.0
Oc1c(Cl)cc(Cl)cc1/C=C/c1ccc2cccc(O)c2n1,4.2,-56.3,-4.0,2.0,81.5*,-54.9
COc1cc2nc(C3CCC3)nc(N3CCN(c4ccccc4OC)CC3)c2cc1OC,2.2,-30.4,6.9,0.0,7.7,-5.5
O=C(COc1ccc(/C=N/NC(=O)c2cc3ccccc3o2)cc1Cl)Nc1ccccc1,-7.9,83.6*,-1.6,-3.0,22.6,-8.3
CCC(=O)Nc1ccc(C(=O)Cn2ncc(Cl)c(Cl)c2=O)cc1,2.6,-15.2,5.7,.,45.0,8.4
O=C1S/C(=C\C=C\c2ccco2)C(=O)N1c1ccccc1,5.3,-17.1,12.8,-5.0,21.0,7.7
CN1/C(=C\C=O)C(C)(C)c2ccccc21,8.9,-23.4,4.9,1.0,6.7,3.5
CC(CC1C(C#N)=C(N)OC2=C1C(=O)CCC2)c1ccccc1 (centres undefined),-0.3,60.2*,-4.9,-1.0,12.4,-2.2
Oc1ccc(N=Nc2cccc(C(F)(F)F)c2)cc1C=Nc1ccc(N2CCOCC2)cc1,6.5,10.9,9.2,3.0,68.8*,3.7
CC(C)(C)c1cc(C(=O)N/N=C/c2ccc(-c3ccccc3[N+](=O)[O-])o2)n[nH]1,47.8*,.,42.3*,.,.,75.4*

# Assay outcomes from PubChem BioAssay.
